Test [1] has as its target Retinoic acid receptor alpha (Homo sapiens) (UniProt P10276). In words: ATG_DR5_RAR_CIS: Attagene CIS-FACTORIAL HepG2 Assay for human Retinoic Acid Receptor Alpha (RARE), DR5 submotif (AID 2282934; active = hit-call score of the fitted dose curve at least 0.9, where 1 is the maximum; inactive = score below 0.9). As to conditions: HepG2 Attagene cis-factorial RARE DR5 reporter, mRNA; actives raise or lower the signal. Summed up: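 Read-out: DR5-driven reporter transcript measured by RT-PCR, 6-FAM primer extension, HpaI digest and capillary electrophoresis. Human HepG2 liver cells carry transiently transfected cis-element reporter constructs; dosing lasts 24 h. Gain or loss of signal fitted against DMSO baseline.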

Test [2] concerns the target Hepatocyte nuclear factor 3-beta (Homo sapiens) (UniProt Q9Y261). The experiment in a line: ATG_FoxA2_CIS: Attagene CIS-FACTORIAL HepG2 Assay for human Forkhead box A2 (FOXA2) (AID 2282942; active = hit-call score of the fitted dose curve at least 0.9, where 1 is the maximum; inactive = score below 0.9). The settings on record: HepG2 cis-reporter transcription factor activity, 24 h; actives raise or lower the signal. The gist of the method: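 Endogenous transcription factor activity was read in HepG2 cells carrying transiently transfected cis-promoter reporter units. After 24 h dosing, reporter mRNA was quantified by RT-PCR and capillary electrophoresis, and values fitted bidirectionally versus DMSO.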

The nature of test [3]: ATG_GRE_CIS: Attagene CIS-FACTORIAL HepG2 Assay for human Glucocorticoid Response Elements (GRE) (AID 2282947; active = hit-call score of the fitted dose curve at least 0.9, where 1 is the maximum; inactive = score below 0.9). As to conditions: HepG2 GRE cis-reporter, Attagene multiplex mRNA; actives raise or lower the signal. The gist of the method:
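Read-out: fluorescent reporter-transcript fragments separated by capillary electrophoresis after RT-PCR. Transiently transfected HepG2 cells carrying cis-element-driven reporter units were dosed for 24 h; gain or loss of signal fitted against DMSO control.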

Test [4] is described as follows: ATG_SREBP_CIS: Attagene CIS-FACTORIAL HepG2 Assay for human Sterol Regulatory Element Binding (SREBP) (AID 2282962; active = hit-call score of the fitted dose curve at least 0.9, where 1 is the maximum; inactive = score below 0.9). As to conditions: HepG2 Attagene cis-factorial SREBP reporter, mRNA; actives raise or lower the signal. The gist of the method:
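Readout: fluorescent reporter-transcript peaks resolved by capillary electrophoresis after RT-PCR. Cells were human HepG2 carrying transfected cis-promoter reporter constructs, dosed for 24 h. Gain or loss of signal was fitted against DMSO controls.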

Test [5] has as its target Hepatocyte nuclear factor 4-alpha (Homo sapiens) (UniProt P41235). The experiment in a line: ATG_HNF4a_TRANS: Attagene TRANS-FACTORIAL HepG2 Assay for human Hepatocyte Nuclear Factor 4 alpha (HNF4a) (AID 2282982). The settings on record: HepG2 HNF4a transactivation reporter, mRNA readout. Summed up:
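Transient MRTU transfection of HepG2, 24 h dosing. Readout: reporter mRNA via RT-PCR + capillary electrophoresis, fluorescence; activity fit upward relative to DMSO control.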

The nature of test [6]: ATG_M_32_TRANS: Attagene TRANS-FACTORIAL HepG2 Assay for M32 Transcription Factor (Internal Marker) (AID 2282984).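 Also: transcript level of a background control reporter unit measured by RT-PCR and capillary electrophoresis.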 The settings on record: HepG2 Attagene TRANS M32 internal marker reporter. The gist of the method:
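Read-out: fluorescent reporter cDNA fragments resolved by capillary electrophoresis after RT-PCR of total RNA. Transfected HepG2 cells were exposed to chemical for 24 h. Activity scored in the positive direction relative to DMSO.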

The nature of test [7]: ATG_NFI_CIS: Attagene CIS-FACTORIAL HepG2 Assay for human Nuclear Factor I (NFI) (AID 2282989; active = hit-call score of the fitted dose curve at least 0.9, where 1 is the maximum; inactive = score below 0.9). As to conditions: HepG2 cis-regulatory reporter, NFI response element transcription; actives raise or lower the signal. Summed up: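 Reporter transcripts were measured by RT-PCR with fluorescent primer extension and capillary electrophoresis 24 h post-treatment. HepG2 cells carried transiently transfected cis-regulated reporter constructs reporting endogenous factor activity; gain or loss fitted against DMSO baseline.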

Test [8] can be described thus: ATG_NF_kB_CIS: Attagene CIS-FACTORIAL HepG2 Assay for human Nuclear Factor Kappa B (NF-kB) (AID 2282991; active = hit-call score of the fitted dose curve at least 0.9, where 1 is the maximum; inactive = score below 0.9). As to conditions: HepG2 Attagene cis-factorial NF-kB reporter mRNA; actives raise or lower the signal. Summed up: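 Endogenous transcription factor activity in HepG2 was captured via cis-regulated reporter constructs; after 24 h dosing, reporter mRNA was reverse-transcribed, amplified, fluorescently labelled and sized by capillary electrophoresis, with activity fitted bidirectionally relative to DMSO.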

Test [9] concerns the target human Peroxisome Proliferator-activated Receptor alpha (PPARa), PPARA (gene 5465) (UniProt Q07869). The experiment in a line: ATG_PPARa_TRANS: Attagene TRANS-FACTORIAL HepG2 Assay for human Peroxisome Proliferator-activated Receptor alpha (PPARa) (AID 2283001). Summed up: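 Transient HepG2 transfection, GAL4-UAS reporters, NR-Gal4 chimeras; 24 h compound exposure. Readout: reporter transcripts by RT-PCR, 6-FAM primer extension, HpaI digest, capillary electrophoresis. Positive direction vs DMSO baseline.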

Test [10] in a line: TOX21_p53_BLA_p2_viability: Viability Assessment in the Tox21 HCT-116 p53 Agonism Beta-lactamase Assay, Phase 2 (AID 2283591).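 Also: compound exposure lasted 16 h at 37 °C; actives lower the ATP signal meaning cytotoxicity.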 Summed up:
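HCT116 p53-bla cells, 4000/well, dosed after 5 h plating (217-fold dilution of DMSO stocks) and incubated 16 h at 37C. Viability taken as cellular ATP by CellTiter-Glo luminescence after 30 min RT; signal loss marks cytotoxicity.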

The target of test [11] is Cellular tumor antigen p53 (Homo sapiens) (UniProt P04637). In words: TOX21_p53_BLA_p2_ratio: Tox21 HCT-116 p53 Agonism Beta-lactamase Assay, Ratio, Phase 2 (AID 2283592). The gist of the method:
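DMSO-normalized, positive-direction endpoint derived from the 460 nm/530 nm FRET ratio in HCT116 p53 beta-lactamase reporter cells exposed 16 h at 37C and loaded with CCF4-AM for 2 h.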

For test [12] the target is unchanged. The experiment in a line: TOX21_p53_BLA_p5_ratio: Tox21 HCT-116 p53 Agonism Beta-lactamase Assay, Ratio, Phase 5 (AID 2283599). Summed up:
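HCT-116 p53-bla cells (4000/well) plated 5 h, dosed with compound (217-fold DMSO dilution) for 16 h at 37 C; CCF4-AM substrate 2 h at room temperature. Activity is the 460/530 nm emission ratio (405 nm excitation), fitted in gain-of-signal direction versus DMSO.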

The nature of test [13]: TOX21_p53_BLA_p5_viability: Viability Assessment in the Tox21 HCT-116 p53 Agonism Beta-lactamase Assay, Phase 5 (AID 2283600). The gist of the method: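 Here cell health was gauged by ATP levels in wells holding 4000 cells, each treated 16 h with DMSO-delivered compounds at 217-fold dilution; reduced luminescence marked toxicity.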
The target in test [14] is Cellular tumor antigen p53 (Homo sapiens) (UniProt P04637). The experiment in a line: TOX21_p53_BLA_p4_ratio: Tox21 HCT-116 p53 Agonism Beta-lactamase Assay, Ratio, Phase 4 (AID 2283601). The gist of the method:
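HCT-116 p53 beta-lactamase reporter cells (4000/well) preincubated 5 h, then compound (217-fold dilution of DMSO stock) for 16 h at 37C. CCF4-AM substrate added 2 h at room temperature; 460/530 nm emission ratio fitted upward versus DMSO.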

The nature of test [15]: ATG_FoxO_CIS: Attagene CIS-FACTORIAL HepG2 Assay for human Forkhead box O (FoxO) (AID 2282943; active = hit-call score of the fitted dose curve at least 0.9, where 1 is the maximum; inactive = score below 0.9). As to conditions: HepG2 Attagene cis-reporter, FoxO element, mRNA; actives raise or lower the signal. Summed up:
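Read-out: fluorescence of 6-FAM-labelled reporter cDNA fragments resolved by capillary electrophoresis. Transiently transfected HepG2 cells were dosed for 24 h; activity fitted in both directions relative to DMSO controls.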

A short description of test [16]: ATG_PBREM_CIS: Attagene CIS-FACTORIAL HepG2 Assay for human Phenobarbital-responsive Enhancer Module (PBREM) (AID 2282955; active = hit-call score of the fitted dose curve at least 0.9, where 1 is the maximum; inactive = score below 0.9). The settings on record: HepG2 PBREM cis-reporter, Attagene multiplexed transcription; actives raise or lower the signal. The gist of the method: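 Fluorescence of labelled reporter cDNA fragments, resolved by capillary electrophoresis, gives mRNA induction in transfected HepG2 cells treated for 24 h; DMSO serves as negative control and baseline.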

A short description of test [17]: ATG_RORE_CIS: Attagene CIS-FACTORIAL HepG2 Assay for human RAR-related Orphan Receptor Element (RORE) (AID 2282959; active = hit-call score of the fitted dose curve at least 0.9, where 1 is the maximum; inactive = score below 0.9). The settings on record: HepG2 Attagene cis-factorial RORE reporter, mRNA; actives raise or lower the signal. The gist of the method: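 Cells were HepG2 carrying transfected cis-regulated reporter constructs, dosed for 24 hours. Total RNA was reverse-transcribed and reporter cDNA amplified, fluorescently labeled and sized by capillary electrophoresis. Activity was fitted bidirectionally relative to DMSO.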

The target of test [18] is human Retinoid X Receptor beta (RXRb), RXRB (gene 6257) (UniProt P28702). In words: ATG_RXRb_TRANS: Attagene TRANS-FACTORIAL HepG2 Assay for human Retinoid X Receptor beta (RXRb) (AID 2283013). The gist of the method: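 After a 24 h incubation with test chemical, transfected HepG2 cells carrying NR-Gal4 fusions and GAL4-UAS reporter transcription units yield RNA whose reporter cDNA is FAM-labelled, HpaI-cut and sized by capillary electrophoresis; increases over DMSO are scored.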

Test [19] addresses Cellular tumor antigen p53 (Homo sapiens) (UniProt P04637). The experiment in a line: TOX21_p53_BLA_p3_ratio: Tox21 HCT-116 p53 Agonism Beta-lactamase Assay, Ratio, Phase 3 (AID 2283596). The gist of the method: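 Cells were seeded at 4000/well, rested 5 h at 37C, then dosed with DMSO compound solutions (217-fold dilution) for 16 h. CCF4-AM substrate was loaded for 2 h at room temperature, and the 460/530 nm emission ratio was fitted for gain of signal versus DMSO.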

Test [20] can be described thus: TOX21_p53_BLA_p3_viability: Viability Assessment in the Tox21 HCT-116 p53 Agonism Beta-lactamase Assay, Phase 3 (AID 2283593).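 Also: cells exposed to compound for 16 h before reading.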 Summed up: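 HCT116 cells, 4000/well, dosed 5 h after plating by pin transfer (217-fold dilution from DMSO stock) and incubated 16 h at 37C, 5% CO2. Viability read as ATP luminescence with CellTiter-Glo after 30 min at room temperature.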

The structures appear in SMILES notation. Results filed as inconclusive are left out. The source made the active and inactive calls. The calls were made as follows, unless noted: active = hit-call score of the fitted dose curve at least 0.9, where 1 is the maximum; inconclusive = response in the unintended direction; inactive = score below 0.9.

Sequence of human Peroxisome Proliferator-activated Receptor alpha (PPARa), PPARA (gene 5465) (Q07869 whole entry, looked up, the tested form may be a part): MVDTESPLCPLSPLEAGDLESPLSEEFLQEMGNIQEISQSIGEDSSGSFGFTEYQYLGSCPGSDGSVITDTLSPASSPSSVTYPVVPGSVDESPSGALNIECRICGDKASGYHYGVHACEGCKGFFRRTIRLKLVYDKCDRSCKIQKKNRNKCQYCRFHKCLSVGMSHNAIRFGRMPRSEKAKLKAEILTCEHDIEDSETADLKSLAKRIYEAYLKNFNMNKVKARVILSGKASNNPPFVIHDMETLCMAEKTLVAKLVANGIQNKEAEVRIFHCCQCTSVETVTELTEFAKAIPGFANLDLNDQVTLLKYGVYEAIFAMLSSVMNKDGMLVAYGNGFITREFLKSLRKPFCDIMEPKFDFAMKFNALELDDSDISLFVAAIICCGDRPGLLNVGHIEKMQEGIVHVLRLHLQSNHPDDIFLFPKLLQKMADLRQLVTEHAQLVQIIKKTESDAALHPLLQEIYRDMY
Sequence of Hepatocyte nuclear factor 3-beta (Homo sapiens) (Q9Y261 whole entry, looked up): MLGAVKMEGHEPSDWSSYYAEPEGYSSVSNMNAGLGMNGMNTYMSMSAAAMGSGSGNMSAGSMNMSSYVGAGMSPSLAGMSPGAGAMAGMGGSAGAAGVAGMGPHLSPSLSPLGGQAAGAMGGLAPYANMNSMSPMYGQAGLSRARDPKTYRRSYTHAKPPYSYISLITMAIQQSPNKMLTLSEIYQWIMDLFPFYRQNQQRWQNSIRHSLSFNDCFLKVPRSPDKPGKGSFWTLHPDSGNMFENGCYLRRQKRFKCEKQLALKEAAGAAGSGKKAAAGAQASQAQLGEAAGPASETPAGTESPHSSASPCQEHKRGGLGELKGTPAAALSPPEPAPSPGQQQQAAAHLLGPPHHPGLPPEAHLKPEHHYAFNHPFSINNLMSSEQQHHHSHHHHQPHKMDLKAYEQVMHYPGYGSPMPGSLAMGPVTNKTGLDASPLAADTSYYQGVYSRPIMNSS
Sequence of Cellular tumor antigen p53 (Homo sapiens) (P04637 whole entry, looked up): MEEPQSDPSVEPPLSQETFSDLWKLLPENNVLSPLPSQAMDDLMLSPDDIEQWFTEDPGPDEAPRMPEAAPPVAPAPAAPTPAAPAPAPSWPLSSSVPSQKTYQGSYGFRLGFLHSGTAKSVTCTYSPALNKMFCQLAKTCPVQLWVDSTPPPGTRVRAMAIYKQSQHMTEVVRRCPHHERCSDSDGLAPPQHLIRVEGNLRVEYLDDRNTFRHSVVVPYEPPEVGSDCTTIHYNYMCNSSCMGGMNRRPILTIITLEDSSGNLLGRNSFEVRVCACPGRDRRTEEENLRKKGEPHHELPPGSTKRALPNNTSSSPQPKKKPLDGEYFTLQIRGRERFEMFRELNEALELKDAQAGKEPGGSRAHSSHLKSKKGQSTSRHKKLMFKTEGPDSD
Sequence of Retinoic acid receptor alpha (Homo sapiens) (P10276 whole entry, looked up): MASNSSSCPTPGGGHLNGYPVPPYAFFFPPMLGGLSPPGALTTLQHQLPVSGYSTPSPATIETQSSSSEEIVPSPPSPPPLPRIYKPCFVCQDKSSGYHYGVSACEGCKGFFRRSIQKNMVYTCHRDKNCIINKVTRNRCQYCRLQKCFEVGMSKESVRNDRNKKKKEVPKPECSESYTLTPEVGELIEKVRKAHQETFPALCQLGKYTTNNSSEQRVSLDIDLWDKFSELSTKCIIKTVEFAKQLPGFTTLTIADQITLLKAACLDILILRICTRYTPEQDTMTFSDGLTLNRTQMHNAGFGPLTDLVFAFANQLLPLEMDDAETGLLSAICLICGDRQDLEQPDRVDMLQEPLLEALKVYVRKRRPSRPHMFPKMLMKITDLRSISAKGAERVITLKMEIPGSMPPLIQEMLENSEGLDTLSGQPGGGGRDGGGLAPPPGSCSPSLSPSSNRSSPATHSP
Sequence of Hepatocyte nuclear factor 4-alpha (Homo sapiens) (P41235 whole entry, looked up): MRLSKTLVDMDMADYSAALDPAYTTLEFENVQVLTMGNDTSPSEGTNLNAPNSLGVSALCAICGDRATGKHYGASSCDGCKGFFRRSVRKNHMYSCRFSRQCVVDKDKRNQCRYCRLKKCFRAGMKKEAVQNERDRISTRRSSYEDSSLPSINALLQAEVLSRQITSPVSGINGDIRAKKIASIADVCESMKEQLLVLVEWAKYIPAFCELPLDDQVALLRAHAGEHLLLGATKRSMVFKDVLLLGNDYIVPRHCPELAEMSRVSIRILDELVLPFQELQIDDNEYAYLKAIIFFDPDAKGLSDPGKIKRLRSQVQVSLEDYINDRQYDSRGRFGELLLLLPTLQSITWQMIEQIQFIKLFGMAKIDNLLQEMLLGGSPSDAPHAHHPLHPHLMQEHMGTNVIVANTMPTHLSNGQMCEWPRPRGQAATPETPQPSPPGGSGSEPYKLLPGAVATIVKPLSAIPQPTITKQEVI
Sequence of human Retinoid X Receptor beta (RXRb), RXRB (gene 6257) (P28702 whole entry, looked up, the tested form may be a part): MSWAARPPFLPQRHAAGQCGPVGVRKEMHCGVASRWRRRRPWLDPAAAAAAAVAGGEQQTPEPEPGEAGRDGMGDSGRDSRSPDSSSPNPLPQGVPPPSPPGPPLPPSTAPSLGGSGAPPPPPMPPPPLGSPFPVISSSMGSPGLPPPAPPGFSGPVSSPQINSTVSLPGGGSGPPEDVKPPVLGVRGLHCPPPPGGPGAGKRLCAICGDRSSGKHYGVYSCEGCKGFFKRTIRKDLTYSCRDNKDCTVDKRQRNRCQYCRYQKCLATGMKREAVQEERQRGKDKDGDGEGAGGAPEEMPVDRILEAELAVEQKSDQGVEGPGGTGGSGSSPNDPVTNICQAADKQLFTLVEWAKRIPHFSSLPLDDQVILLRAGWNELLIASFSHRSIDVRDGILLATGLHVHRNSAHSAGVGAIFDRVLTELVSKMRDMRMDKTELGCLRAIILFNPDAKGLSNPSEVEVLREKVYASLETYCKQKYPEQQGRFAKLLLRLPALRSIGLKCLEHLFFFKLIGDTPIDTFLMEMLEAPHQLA

Take `C=C(C)C(=O)OCCCCCC`: the molecule was called inactive in test [1], in test [2], in test [3], in test [4], in test [5] and in test [6]. Moreover, the result in [7], in test [8], in [9], in test [10], in test [11] and in test [12] was inactive. In addition, the call in [13] and in test [14] was inactive.

As for `CCCCCCCCCCC1CO1` (stereo unspecified), the call in test [2], in test [15], in test [16], in test [17], in test [6] and in test [7] was inactive. Besides, the molecule was classed as inactive in test [8], in test [9], in test [18], in test [11], in test [19] and in test [14].

As for `O=C(O)c1nc(Cl)c(Cl)c(Cl)c1Cl`, the result in test [1], in test [2], in test [15], in test [3], in test [16] and in [17] was inactive. The call in test [4], in test [5], in test [6], in test [7] and in test [9] was inactive.

In the case of `O=[N+]([O-])c1ccccc1C(F)(F)F`, the molecule was called inactive in test [1], in test [16], in [17], in [4], in [5] and in test [7]. For the same molecule, the molecule was classed as inactive in [9], in test [11], in [20], in test [19], in test [12] and in test [13]. In [14], the outcome was inactive.

In the case of `c1cc(N(CC2CO2)CC2CO2)ccc1Cc1ccc(N(CC2CO2)CC2CO2)cc1` (stereo unspecified), the outcome in [1], in test [3], in [16], in test [17], in test [5] and in test [6] was inactive. Moreover, the result in [8], in test [18], in [10], in test [20] and in [13] was inactive. Moreover, the AC50 (usually the concentration at which the activity in the assay is half-maximal) in test [11] was 26.8 µM (active); in test [19] it was 81.6 µM (active); in test [12], 55.4 µM (active); in [14], 33.1 µM (active).

As for `Cc1cc(-n2nc3ccc(Cl)cc3n2)c(O)c(C(C)(C)C)c1`, the result in [1], in [2], in test [15], in test [3], in test [16] and in [17] was inactive. Moreover, the molecule was called inactive in test [5], in test [11], in test [20], in test [19] and in test [12].

The record behind these values is PubChem BioAssay (EPA / NIEHS).
